Records with an inconclusive call do not appear. A number with no mark means an inactive call. Activity calls are given as the source filed them. Unless noted, calls follow the shape of the full dose curve.
Test: qHTS assay for small molecules that induce genotoxicity in human embryonic kidney cells expressing luciferase-tagged ATAD5 (AID 651632; active = well fitted activation curve with a large enough effect in the repeat runs; also: nearly all actives have a fitted effect of over 15% in size; also: potency is read from the fitted curve at half-maximal effect)
Settings: HEK293T ATAD5-luciferase induction, 16 h; series mostly up to 83.3 µM; activation: at the top concentration
Procedure, shortened: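 Luminescence read-out: after 16 hr compound exposure at 37C, ATAD5-luciferase HEK293T cells received Amplite, 30 min RT, then CCD imaging. A rise in signal marks genotoxic stress.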
% is scaled to controls: 0 for no effect and ±100 for the full control effect.

Question: Which “activation” value does the source give for `N#CCc1cccc(C(F)(F)F)c1` here?
Answer: -0.304%

Question: Which “activation” value does the source give for `O=C=NC1CCC(CC2CCC(N=C=O)CC2)CC1` (stereo not drawn) here?
Answer: 3.17%

Question: Which “activation” value does the source give for `Cc1cc(NC(=O)C(=O)O)cc(C)c1Oc1ccc(O)c2c1CCC2` here?
Answer: 1.65%

Question: For `CC(C)CC=O`, which “activation” value is on record?
Answer: -3.4%

Question: Which Potency does the source give for `Nc1ccc(C(=O)Nc2ccccc2N)cc1` here?
Answer: 8.41 µM (active)

Question: With `O=c1c2ccccc2nnn1CCl` as the compound, how does the “activation” value read?
Answer: 2.81%

Question: With `Cc1ccc(C(C)c2ccc(C)c(C)c2)cc1C` as the compound, how does the “activation” value read?
Answer: 0.567%

Question: With `C=CCCCCCC` as the compound, how does the “activation” value read?
Answer: -2.75%

Question: With `CC(=O)N(O)CCCCCNC(=O)CCC(=O)N(O)CCCCCNC(=O)CCC(=O)N(O)CCCCCN` as the compound, how does the “activation” value read?
Answer: 2.29% [at 39.1 µM]

Question: For `FC(F)(F)C(F)(F)C(F)(F)C(F)(F)C(F)(F)C(F)(F)CCI`, which “activation” value is on record?
Answer: 3.51%

Question: For `COCCOCCOCCOCCOC`, which “activation” value is on record?
Answer: 1.72%

Question: For `CCCCCCCCCC(=O)OCC`, which “activation” value is on record?
Answer: 0.319%

Question: Which Potency does the source give for `Cc1ccc(C(=O)C(C)CN2CCCCC2)cc1` (stereo not drawn) here?
Answer: inactive

Question: With `CCN(CCO)CCCC(C)Nc1ccnc2cc(Cl)ccc12` (stereo not drawn) as the compound, how does the “activation” value read?
Answer: -1.74%

Question: For `Cc1cc(CC(=O)O)c(C)n1-c1ccc(Cl)cc1`, which “activation” value is on record?
Answer: 0.299%

Test: qHTS assay for small molecule agonists of the p53 signaling pathway - cell viability (AID 651633);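 also: p53RE-bla HCT reporter cells with a stable beta-lactamase p53 reporter; nearly all actives have a fitted effect of over 30% in size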
Settings: p53RE-bla HCT-116 viability, ATP luminescence, 16 h; series mostly up to 83.3 µM; activity change, negative = cytotoxicity: at the top concentration
Procedure, shortened: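 Viability counter-read: CellTiter-Glo luminescence (30 min, room temperature) in the same p53RE-bla plates. These plates had been exposed to compounds for 16 h at 37 C.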

Question: With `C=C(C)C(=O)OC(C)C` as the compound, how does the “activity change, negative = cytotoxicity” value read?
Answer: -4.19%

Question: With `OCC1CC2CC1C1CCC(CO)C21` (stereo not drawn) as the compound, how does the “activity change, negative = cytotoxicity” value read?
Answer: -4.18%

Question: For `CCCCCCCCN(C)C`, which “activity change, negative = cytotoxicity” value is on record?
Answer: 20.3%

Question: With `CC[C@H](C)[C@H](N)C(=O)O` as the compound, how does the “activity change, negative = cytotoxicity” value read?
Answer: -8.63%

Question: For `CCN(CC)CCc1nc(-c2ccccc2)no1`, which “activity change, negative = cytotoxicity” value is on record?
Answer: -12.6% [at 39.1 µM]

Question: For `CCCCCCCCCCCCCCCC(=O)OC/C=C(C)/C=C/C=C(C)/C=C/C1=C(C)CCCC1(C)C`, which Potency is on record?
Answer: inactive

Question: With `CCOC(=O)CC(=O)c1cc(F)c(Cl)nc1Cl` as the compound, how does the “activity change, negative = cytotoxicity” value read?
Answer: 4.36% [at 95.3 µM]

Question: For `CC(=O)O[C@H]1C[C@@H]2CC[C@@H]3[C@H](CC[C@@]4(C)[C@H]3C[C@H]([N+]3(C)CCCCC3)[C@@H]4OC(C)=O)[C@@]2(C)C[C@@H]1N1CCCCC1`, which “activity change, negative = cytotoxicity” value is on record?
Answer: 10.8%

Question: Which “activity change, negative = cytotoxicity” value does the source give for `Cc1ccc(C)o1` here?
Answer: 11.7% [at 95.3 µM]

Question: Which “activity change, negative = cytotoxicity” value does the source give for `CC(C)CCCC(C)CCO` (stereo not drawn) here?
Answer: 12.5%

Question: For `COc1ccc2[nH]c(S(=O)Cc3ncc(C)c(OC)c3C)nc2n1` (stereo not drawn), which “activity change, negative = cytotoxicity” value is on record?
Answer: -9.16%

Question: For `NC(=S)N/N=C/c1cccnc1`, which “activity change, negative = cytotoxicity” value is on record?
Answer: -18.8%

Question: With `CC(C)c1ccccc1C(C)C` as the compound, how does the “activity change, negative = cytotoxicity” value read?
Answer: -11.7%

Question: For `NCc1ccccc1`, which “activity change, negative = cytotoxicity” value is on record?
Answer: 22%

Question: Which “activity change, negative = cytotoxicity” value does the source give for `CC(C)(C)c1ccc(S)cc1` here?
Answer: 26%

Question: Which “activity change, negative = cytotoxicity” value does the source give for `CNS(=O)(=O)Cc1ccc2[nH]cc(CCN(C)C)c2c1` here?
Answer: -15.4%

Question: Which “activity change, negative = cytotoxicity” value does the source give for `COc1ccccc1OC(=O)Oc1ccccc1OC` here?
Answer: 8.94%

Question: Which “activity change, negative = cytotoxicity” value does the source give for `Cc1c(Cn2ccnc2)c2ccccc2n1CCC(=O)O` here?
Answer: 20%

Question: With `O=[N+]([O-])c1cc[n+]([O-])cc1` as the compound, how does the “activity change, negative = cytotoxicity” value read?
Answer: -9.56%

Question: Which “activity change, negative = cytotoxicity” value does the source give for `CCOc1cc(OCC)c(C(=O)CCC(=O)O)cc1OCC` here?
Answer: 16.4%

Question: For `O=S(=O)(O)c1ccc(O)c2ncccc12`, which “activity change, negative = cytotoxicity” value is on record?
Answer: 9.22%

Question: Which “activity change, negative = cytotoxicity” value does the source give for `CC[C@]12CCCN3CCc4c(n(c5ccccc45)C(=O)C1)[C@@H]32` here?
Answer: 15% [at 39.1 µM]

Question: With `CC(C)(C)C(=O)OCOP(=O)(COCCn1cnc2c(N)ncnc21)OCOC(=O)C(C)(C)C` as the compound, how does the “activity change, negative = cytotoxicity” value read?
Answer: 14.5%

Question: For `N#CCc1cccc(C(F)(F)F)c1`, which “activity change, negative = cytotoxicity” value is on record?
Answer: -21.7%

Question: With `O=C=NC1CCC(CC2CCC(N=C=O)CC2)CC1` (stereo not drawn) as the compound, how does the “activity change, negative = cytotoxicity” value read?
Answer: -19.8%

Question: With `Cc1cc(NC(=O)C(=O)O)cc(C)c1Oc1ccc(O)c2c1CCC2` as the compound, how does the “activity change, negative = cytotoxicity” value read?
Answer: 4.15%

Question: For `CC(C)CC=O`, which “activity change, negative = cytotoxicity” value is on record?
Answer: 11.1%

Question: Which “activity change, negative = cytotoxicity” value does the source give for `Nc1ccc(C(=O)Nc2ccccc2N)cc1` here?
Answer: -11.9%

Question: Which “activity change, negative = cytotoxicity” value does the source give for `O=c1c2ccccc2nnn1CCl` here?
Answer: 15.2%

Question: Which “activity change, negative = cytotoxicity” value does the source give for `Cc1ccc(C(C)c2ccc(C)c(C)c2)cc1C` here?
Answer: 4.17%

Question: Which “activity change, negative = cytotoxicity” value does the source give for `C=CCCCCCC` here?
Answer: -8.84%

Question: Which “activity change, negative = cytotoxicity” value does the source give for `CC(=O)N(O)CCCCCNC(=O)CCC(=O)N(O)CCCCCNC(=O)CCC(=O)N(O)CCCCCN` here?
Answer: 15.5% [at 39.1 µM]

Question: With `FC(F)(F)C(F)(F)C(F)(F)C(F)(F)C(F)(F)C(F)(F)CCI` as the compound, how does the “activity change, negative = cytotoxicity” value read?
Answer: -10.2%

Question: Which “activity change, negative = cytotoxicity” value does the source give for `COCCOCCOCCOCCOC` here?
Answer: 10.1%

Question: With `CCCCCCCCCC(=O)OCC` as the compound, how does the “activity change, negative = cytotoxicity” value read?
Answer: -5.48%

Question: Which Potency does the source give for `Cc1ccc(C(=O)C(C)CN2CCCCC2)cc1` (stereo not drawn) here?
Answer: inactive

Question: Which “activity change, negative = cytotoxicity” value does the source give for `CCN(CCO)CCCC(C)Nc1ccnc2cc(Cl)ccc12` (stereo not drawn) here?
Answer: 11.7%

Question: For `Cc1cc(CC(=O)O)c(C)n1-c1ccc(Cl)cc1`, which “activity change, negative = cytotoxicity” value is on record?
Answer: -11%

Reference: PubChem BioAssay (Tox21)
